VACV Venus inh = vaccinia inhibition (Venus reporter); 330,000 tested, 0.46% active; AID 720580; Vaccinia virus Venus reporter expression, fluorescence; Potency, µM (highest dose often 36.5 µM), inactives show at the top dose activity change, negative = inhibition, usual class: inhibitors; calls by dose curve; tested in A549 cells; also: nearly all actives have a fitted effect of over 30% in size
HCV inh = inhibitors of hepatitis C virus infection; AID 651820; 340,000 tested, 3.4% active; Potency, µM (doses to about 41.8 µM), inactives show top-dose activity change, negative = inhibition, actives largely listed as inhibitors; Huh7.5.1 HCVcc-Cre infection, luciferase reporter, 44 h; active = well fitted inhibition curve with a large enough effect; inconclusive = small, poorly fitted or top-dose-only effect, or another doubt; inactive = no such curve, though single readings can be large or run the other way
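Luciferase read-out (15 sec integration) after a 15 min room-temperature substrate step quantifies HCVcc-Cre infection. Cells, 1,000 per well, had compound added 4 h post-plating, then virus at ~0.5 moi, and were cultured 44 h.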
VACV mCherry inh = inhibitors of vaccinia virus infection (mCherry reporter signal) | Potency, µM (titrated, usually from 36.5 µM), without a hit: top-dose activity change, negative = inhibition, most hits filed as inhibitors | 310,000 tested, 0.63% active | Vaccinia virus mCherry reporter infection, fluorescence; calls by dose curve; tested in A549 cells; also: nearly all actives have a fitted effect of over 35% in size
* = called active by the depositor; i = inactive; u = inconclusive; x = no result given; ! = not confirmed by another sample; [ ] = remark or other dose. The list is not random: actives were taken first. Their share in the collection is about 3.3%. % is scaled to controls: 0 for no effect and ±100 for the full control effect; potency is read from the fitted curve at half-maximal effect.

SMILES	VACV Venus inh	HCV inh	VACV mCherry inh
Cc1ccc(S(=O)(=O)N2CCCN(c3nc4cc(C)ccc4cc3C#N)CC2)cc1	-9%	22µM*	i
CN(Cc1ccccc1N1CCCC1)C(=O)c1cc2cc(Cl)ccc2o1	x	11µM*	x
CCCN(CCC)C(=O)c1cc(S(=O)(=O)N2CCCCC2)c[nH]1	-10%	4.5µM*	i
c1ccc(-c2cc(-c3ccccc3)[n+](-c3ccccc3)c(-c3ccccc3)c2)cc1	u	u	-40%
Cc1ccc(-c2noc(CCC(=O)NCCCN3CCN(c4ccc(F)cc4)CC3)n2)cc1	-15%	u	x
CN(C)Cc1ccccc1-c1ccc2ncnc(NCc3ccccc3)c2c1	5%	x	i
O=C(NCc1ccc2c(c1)OCO2)C(=O)NCC1OCCN1S(=O)(=O)c1ccc(Br)cc1 (stereo not drawn)	-21%	10µM*	-9%
COc1cccc(NC(=O)Cn2cc(C(=O)C3CCCCC3)c3ccccc32)c1	-14%	x	-1%
Cc1ccc2cc(CNC(C)CO)c(N3CCC(O)CC3)nc2c1 (stereo not drawn)	25%	x	6%
CC1=CC(=C(C#N)c2nc3ccccc3s2)C=C(C)N1CC1CCCO1 (stereo not drawn)	-25%	11µM*	-23%
COc1ccc(CCNCc2c(OC)ccc3ccccc23)cc1OC	x	11µM*	x
COc1ccc(NC(=O)CSc2nc(-c3cc(OC)c(OC)c(OC)c3)[nH]c2-c2ccc(F)cc2)cc1	-24%	x	-20%
S=C(Nc1ccccc1)Nc1nc2ccccc2n1CCOc1ccccc1	x	6.3µM*	x
O=C1CC(C(=O)NC2CCCCC2)C(c2ccccc2)O1 (stereo not drawn)	-14%	2%	x
CC(=O)Nc1ccc(-c2csc(NC(=O)CN3C(=O)NC4(CCCC4)C3=O)n2)cc1	-7%	u	-12%
COc1ccc(Cl)cc1NC(=O)NC(C)c1ccncc1 (stereo not drawn)	x	7.1µM*	x
Cn1cc(CN(C(=O)Nc2ccccc2)C2CCCCC2)c2ccccc21	-20%	x	u
C=CCn1c(SCC(=O)O)nc2sc(CC)cc2c1=O	-3%	7%	i
CC(NC(=O)COC(=O)CN1C(=O)C2CCCCC2C1=O)c1ccccc1 (stereo not drawn)	-1%	34%	-15%
COc1ccc(Cl)cc1NC(=O)c1cccc(-n2cnnn2)c1	-19%	10µM*	-17%
COc1ccccc1C1CN(CC(=O)N2CCC(C(O)c3ccccn3)CC2)Cc2ccccc2O1 (stereo not drawn)	-15%	x	-23%
CCCOc1cccc(C(=O)N/N=C/c2ccoc2)c1	x	1%	x
c1ccc2nc(-c3ccncc3)ccc2c1	x	-11%	x
Cc1ccc(Cl)cc1NC(=O)c1cc(CN2CCCC2)on1	1%	x	3%
COC(=O)c1ccccc1S(=O)(=O)N1CCC(C(=O)N(C)CCOc2ccccc2)CC1	-20%	u	i
SMILES	VACV Venus inh	HCV inh	VACV mCherry inh
COc1ccc(NC(=O)CN(C)C(=O)c2cc(C)on2)cc1	-8%	4%	i
COc1ccc(-c2noc(-c3cccnc3N3CCN(c4ccc(OC)cc4)CC3)n2)cc1	-12%	x	-26%
CCOc1ccc2nc(N(CCN(CC)CC)C(=O)/C=C/c3cccs3)sc2c1	-25%	u	u
Cc1nc2ccccc2c(=O)n1/N=C/c1c(O)ccc2ccccc12	u	-15%	13µM*
COc1ccc(CC(=O)N2CCc3cc(OC)c(OC)cc3C2COc2ccc(F)cc2)cc1 (stereo not drawn)	-5%	x	-2%
O=C(Nc1ccc(/C=C/c2nc3ccccc3o2)cc1)c1cccc(C(F)(F)F)c1	u	-19%	x
CC1CCCC(C)N1C(=O)CN1C(=O)c2ccccc2S1(=O)=O (stereo not drawn)	x	2%	x
CCC(C(=O)Nc1cc(Cl)ccc1OC)c1ccccc1 (stereo not drawn)	-13%	u	-21%
CC1CCN(c2nc(-c3ccncc3)nc3ccccc23)CC1	u	7.1µM*	-17%
CCCN1CNc2c(c(=O)[nH]c(=S)n2Cc2ccc(OC)c(OC)c2)C1	-10%	x	-10%
Cc1ccc(S/C(=N/S(=O)(=O)c2ccc(Cl)cc2)c2ccccc2)cc1	-18%	x	0%
Cc1c(NCc2ccccc2O)c(=O)n(-c2ccccc2)n1C	-2%	10%	i

Assay outcomes: PubChem, National Center for Advancing Translational Sciences (NCATS)
